The sample as a whole holds a higher share of hits than the screen did.
ERK AVP block – vasopressin-driven ERK pathway inhibition | HEK293-V1b, vasopressin-stimulated pERK AlphaScreen | 0.99% of 72,000 active | Potency, µM (highest dose often 57.5 µM), inactives show top-dose activity, negative = inhibition, usual class: inhibitors | AID 995; note: % is set by controls: 0 for no effect and ±100 for the full control effect; nearly all actives have a fitted effect of over 55% in size
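Overnight-seeded V1b-HEK293 cells in 1% FBS got compound, then vasopressin (25 nM final, 5 min, 37C), then lysis buffer. AlphaScreen detection of phospho-ERK; activity normalized to basal and full-stimulation controls.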
CRE-bla Fsk – CRE-bla signaling modulation under forskolin stimulation; 2.5% of 71,000 active; Potency, µM (series often up to 38.2 µM), for the others: top-dose activity change, negative = inhibition, usual class: activators; CHO CRE-bla reporter (cAMP response element driving beta-lactamase), forskolin EC10, beta-lactamase ratio; AID 662; active = well fitted activation curve with a large enough effect in the signal ratio, with a control signal flat, not every such curve was filed as active; inconclusive = small, poorly fitted or top-dose-only effect, or effect the other way, or a change in a side signal; the % refers to the signal ratio; note: % of control where 0% means no effect
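AC50 values, positive or negative, reflect shifts in EC10 NKH 477-induced CRE-bla reporter activity in CHO cells. Incubation lasted 3 h at 37 °C before CCF4 substrate (2 h, room temperature) and ratiometric 460/530 nm reading.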
IkB signaling – IkB pathway inhibition in ABC-DLBCL cells | AID 445 | Potency, µM (titrated, usually from 57.1 µM), inactives show at the top dose IkBa stabilization activation | 0.04% of 110,000 active | ABC-DLBCL IkBa-CBG/CBR dual luciferase ratio, 4 h; response scale: scaled: untreated 0%, proteasome inhibitor 100%; active = well fitted curve in the direction sought with a large enough effect in the signal ratio, not every such curve was filed as active; inconclusive = small, poorly fitted or top-dose-only effect, or a change in a side signal; the % refers to the signal ratio;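 note: the direction sought is a rising ratio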
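In this assay, an IκBα–CBG68 fusion accumulates when IKK-driven degradation is blocked; native CBR normalizes for cell number. OCI-Ly3 cells were treated 4 h with compound and doxycycline, then green and red light read after Chroma-Glo addition.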
Imprint erasure – inducers of genomic imprint erasure in mouse ES cells. mouse ES Peg3-LacZ reporter, beta-gal luminescence, 40 h. Potency, µM (titrated, usually from 60.7 µM), for the others: at the top dose activity change, positive = activation, usual class: activators. 0.02% of 110,000 active. AID 1948
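Gelatin-coated wells received 300 freshly trypsinized female ES cells with a Peg3LacZ-Neo reporter on the maternal allele, then incubated 40 hours at 37C. BetaGlo was added for 5 minutes at room temperature before a single luminescence read.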
* marks the source's active call; other numbers are inactive results; ? = inconclusive; . = no result given; [ ] = another dose, or the depositor's remark. Unless noted, calls come from the whole dose curve; as a rule, active = well fitted curve in the direction sought with a large enough effect; inconclusive = small, poorly fitted or top-dose-only effect, or another doubt; inactive = no such curve, though single readings can be large; an effect the other way counts as inactive or inconclusive. Potency is the fitted concentration of half-maximal effect.

SMILES | ERK AVP block | CRE-bla Fsk | IkB signaling | Imprint erasure
C[C@@](N)(/C=C\c1ccccc1)C(=O)O | -10%[11.5 µM] | 2%[7.6 µM] | -1%[11.4 µM] | -3%[10.9 µM]
CCOC(=O)c1ccc(NC(=O)c2ccc(C)c(S(=O)(=O)N3CCOCC3)c2)cc1 | 3.2µM* | ? | ? | -22%
CCOC(=O)c1[nH]c(C)c(C(=O)N2CCN(c3ccc(F)cc3)CC2)c1C | 3% | 9% | ? | -13%
CCc1nc(N2CCCCC2)c2oc3ccccc3c2n1 | -8% | 7.9µM* | 3% | -15%
COc1ccc(CC(N)C(=O)N[C@H]2[C@@H](O)[C@H](n3cnc4c(N(C)C)ncnc43)O[C@@H]2CO)cc1 (stereo partly drawn) | . | . | . | -34%
COCCN1CCN(c2c(C)c(C)nc3cc(-c4cccc(OC)c4)nn23)CC1 | 11% | 2% | -1% | -12%
Cc1c(Cc2ccccc2)c(=O)oc2c(CN(C)C)c(O)c(Cl)cc12 | 3% | 10µM* | 0% | -10%
Cn1cccc1Cc1nnc(SCC(=O)Nc2nccs2)n1CCc1ccccc1 | 16µM* | -8% | -1% | -12%
COc1ccc(CCNc2oc(COc3ccc(Br)cc3)nc2C#N)cc1OC | 20µM* | ? | ? | -19%
CO[C@@H]1/C=C\O[C@]2(C)Oc3c(C)c(O)c4c(O)c(cc(O)c4c3C2=O)NC(=O)/C(C)=C\C=C/[C@H](C)[C@@H](O)[C@H](C)[C@H](O)[C@H](C)[C@H](OC(C)=O)[C@@H]1C | -12%[11.5 µM] | 2%[7.6 µM] | -2%[11.4 µM] | .
O=C(Nc1ccc(S(=O)(=O)Nc2cnc3ccccc3n2)cc1)c1ccc(Br)o1 | -27% | 4µM* | ? | 11%
O=c1c2c3nc4ccccc4nc3n(-c3ccc4c(c3)OCCO4)c2ncn1CC1CCCO1 (stereo not drawn) | -10% | 19% | -2% | 0%
Nc1c(C(=O)OCC2CCCO2)c2nc3ccccc3nc2n1-c1ccc2c(c1)OCCO2 (stereo not drawn) | 20µM* | ? | 1% | -21%
COc1ccc(-c2nc(C#N)c(NCc3ccccc3Cl)o2)cc1 | ? | 25% | 3% | 6%
CCCCN(CC)S(=O)(=O)c1cccc2cccnc12 | . | -3% | 0% | -16%
COc1ccc(OC)c(NC(=O)c2cc(-c3cc(Cl)ccc3O)n[nH]2)c1 | 25µM* | ? | ? | -26%
Cc1ccc2nc3c(cc(C(=O)NC4CCCC4)c(=N)n3C(C)C)c(=O)n2c1 | . | . | -2% | -13%[10.9 µM]
CN(CCc1ccccn1)C(=O)c1nn2c(C(F)(F)F)cc(-c3ccco3)nc2c1Cl | -28% | 3.2µM* | -2% | -2%
CS/C(N)=C(C#N)/C(C#N)=C(\N)SC | . | . | . | 6%
COC(=O)C1=C(C)N(Cc2ccccc2)C2=C(C(C)=O)C(c3ccccc3)[C@@](O)(C(=O)OC)C(=O)N2C1c1ccccc1 (stereo partly drawn) | 18%[11.5 µM] | . | . | .
C=CCOC(=O)C(C(=O)CC)C(NC(=O)OC)c1ccc(F)cc1 (stereo not drawn) | 5%[11.5 µM] | . | . | .
C[N+]1(C)CC[C@@H](OC(=O)[C@@](O)(c2ccccc2)C2CCCC2)C1 | 18%[25.7 µM] | 2%[17.1 µM] | 1%[25.6 µM] | 2%[16.8 µM]
c1ccc(Cn2nnc3c(Nc4ccc5c(c4)OCO5)nc(C4CC4)nc32)cc1 | ? | 13µM* | 0% | -20%
COCCn1c(=O)c(-c2ccc(F)cc2)nc2cnc(N3CCOCC3)nc21 | 3% | 2µM* | 0%[11.4 µM] | -4%
COc1ccc2c(C)nc(Nc3nc(C)cc(=O)[nH]3)nc2c1 | -25% | 5µM* | ? | -1%
SMILES | ERK AVP block | CRE-bla Fsk | IkB signaling | Imprint erasure
O=C(Nc1ccc2c(c1)OCO2)c1ccc(Br)c(S(=O)(=O)N2CCCC2)c1 | ? | ? | ? | -26%
Cc1noc(C)c1COC(=O)c1ccc2c(c1)OCO2 | -20% | ? | 0% | -14%
Fc1ccc(Nc2ccnc(-c3ccoc3)n2)cc1 | 32µM* | -19% | 1%[11.4 µM] | -7%
COc1ccc2c(c1OC)C(=O)O[C@@H]2[C@H]1c2c(cc3c(c2OC)OCO3)CCN1C | ? | 0% | 0% | -7%
Cc1ccc2cc(CN(Cc3cccs3)C(=O)c3ccco3)c3nnnn3c2c1C | -7% | 3.2µM* | -1% | 2%
CCc1nc(SCC(=O)Nc2cc(C)on2)c2c(=O)n(C)c(=O)n(C)c2n1 | . | ? | 4% | -16%
O=S1(=O)c2cccc3cccc(c23)N1Cc1nnc(-c2ccccc2Br)o1 | 5% | 3.2µM* | ? | -16%
CN(C)c1ccc(-c2ccc3ncnc(N(C)Cc4ccco4)c3c2)cc1 | -28% | 0.63µM* | 2%[11.4 µM] | -25%
C=CCn1c(O)c(C(CC)=NCc2cccnc2)c(=O)[nH]c1=O | 9% | 13µM* | 5% | -11%
CCn1c2ccccc2c2nc3cc(OC)c(OC)cc3nc21 | -23% | 5µM* | -5% | -22%

Screening results from PubChem.
